PubChem BioAssay (EPA / NIEHS)
The source made the active and inactive calls. The calls were made as follows: active = hit-call score of the fitted dose curve at least 0.9, where 1 is the maximum; inactive = score below 0.9.

How the values were obtained:
[1] = read-out: Interleukin-1 alpha (IL1a), IL1A (gene 3552); experiment: BSK_KF3CT_IL1a: BioMAP Diversity Plus: KF3CT Assay for Interleukin-1 alpha (IL1a) Biomarker Activity (AID 2283070); conditions: primary human keratinocytes with fibroblasts; actives raise or lower the signal
Method in brief: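 Chemicals were dosed onto co-cultured human keratinocytes and foreskin fibroblasts, IL-1a was quantified by ELISA at 24 h, and activity was fitted in both directions relative to DMSO controls.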

[2] = read-out: TIMP metallopeptidase inhibitor 2 (TIMP2), TIMP2 (gene 7077); experiment: BSK_KF3CT_TIMP2: BioMAP Diversity Plus: KF3CT Assay for TIMP metallopeptidase inhibitor 2 (TIMP2) Biomarker Activity (AID 2283071); conditions: primary human keratinocytes with fibroblasts; actives raise or lower the signal
Method in brief: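 Cells: human keratinocytes co-cultured with foreskin fibroblasts. Treat with chemical, 24 h. Measure TIMP-2 by ELISA; fit curves bidirectionally vs DMSO baseline.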

[3] = read-out: C-C motif chemokine 2 (Homo sapiens) (UniProt P13500); experiment: BSK_KF3CT_MCP1: BioMAP Diversity Plus: KF3CT Assay for Monocyte Chemoattractant Protein 1 (MCP1/CCL2) Biomarker Activity (AID 2283073); conditions: primary human keratinocytes with fibroblasts; actives raise or lower the signal
Method in brief: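 ELISA readout of MCP-1 after 24 h chemical dosing of a human skin primary co-culture of keratinocytes and foreskin fibroblasts. Activity was fitted in both directions against DMSO.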

[4] = read-out: Matrix Metallopeptidase 9 (MMP9), MMP9 (gene 4318); experiment: BSK_KF3CT_MMP9: BioMAP Diversity Plus: KF3CT Assay for Matrix Metallopeptidase 9 (MMP9) Biomarker Activity (AID 2283074); conditions: primary human keratinocytes with fibroblasts; actives raise or lower the signal
Method in brief: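 Human keratinocyte/foreskin fibroblast co-culture; compound added; 24 h; MMP-9 by ELISA; bidirectional fit vs DMSO baseline.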

[5] = read-out: CD40, CD40 (gene 958); experiment: BSK_LPS_CD40: BioMAP Diversity Plus: LPS Assay for CD40 Biomarker Activity (AID 2283076); conditions: primary human HUVEC with PBMC; actives raise or lower the signal
Method in brief: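 Cells were dosed, incubated 24 h, then assayed for CD40 by ELISA. Gain or loss of signal was analysed relative to DMSO controls. The culture paired human umbilical vein endothelium with peripheral blood mononuclear cells.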

[6] = read-out: E-selectin (Homo sapiens) (UniProt P16581); experiment: BSK_LPS_Eselectin: BioMAP Diversity Plus: LPS Assay for Eselectin Biomarker Activity (AID 2283077); conditions: primary human HUVEC with PBMC; actives raise or lower the signal
Method in brief: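 Primary human vascular co-culture (endothelium plus PBMC) was dosed with chemical, then E-selectin quantified by ELISA at 24 h. Endpoint values derive from bidirectional curve fitting relative to DMSO.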

[7] = read-out: Interleukin-8 (IL8), CXCL8 (gene 3576); experiment: BSK_LPS_IL8: BioMAP Diversity Plus: LPS Assay for Interleukin-8 (IL8) Biomarker Activity (AID 2283078); conditions: primary human HUVEC with PBMC; actives raise or lower the signal
Method in brief: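 Readout is IL-8 by ELISA, taken 24 h after compounds were added to LPS-stimulated endothelial/PBMC co-cultures. Both increases and decreases relative to DMSO control were scored through bidirectional fitting.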

[8] = BSK_LPS_SRB: Viability Assessment in the BioMAP Diversity Plus: LPS Assay (AID 2283079); conditions: primary human HUVEC with PBMC;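 also: total protein by sulforhodamine B absorbance as a cytotoxicity measure; measured one day after compound addition; fitted in both directions against DMSO so loss or gain of signal counts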
Method in brief: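 Readout is SRB absorbance at 560 nm (0.1% stain, TCA-fixed parallel cultures) as a total-protein cytotoxicity measure. Cells: primary human umbilical vein endothelium plus peripheral blood mononuclear cells, 24 h after chemical exposure; DMSO served as baseline.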

[9] = read-out: Interleukin-1 alpha (IL1a), IL1A (gene 3552); experiment: BSK_LPS_IL1a: BioMAP Diversity Plus: LPS Assay for Interleukin-1 alpha (IL1a) Biomarker Activity (AID 2283080); conditions: primary human HUVEC with PBMC; actives raise or lower the signal
Method in brief: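 ELISA read-out of IL-1 alpha from a human primary vascular co-culture (endothelium plus PBMC) under LPS, sampled 24 hours post-dosing. Activity was fitted in both directions relative to DMSO controls.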

[10] = read-out: Monocyte Chemoattractant Protein-1 (MCP1), CCL2 (gene 6347); experiment: BSK_LPS_MCP1: BioMAP Diversity Plus: LPS Assay for Monocyte Chemoattractant Protein-1 (MCP1) Biomarker Activity (AID 2283081); conditions: primary human HUVEC with PBMC; actives raise or lower the signal
Method in brief: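 Human endothelial–PBMC co-cultures were dosed with chemical, then LPS-driven MCP-1 levels were quantified by ELISA at 24 h. Activity in either direction was fitted versus DMSO negative control.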

[11] = BSK_LPS_PGE2: BioMAP Diversity Plus: LPS Assay for Prostaglandin E2 (PGE2) Biomarker Activity (AID 2283082); conditions: primary human HUVEC with PBMC; actives raise or lower the signal
Method in brief: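 LPS-activated HUVEC/PBMC co-culture; cmpd dosed, 24 h; PGE2 by ELISA; bidirectional fit vs DMSO; SRB (0.1%, TCA-fixed, 560 nm) in parallel plates for overt cytotox.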

[12] = read-out: Macrophage colony-stimulating factor (MCSF), CSF1 (gene 1435); experiment: BSK_LPS_MCSF: BioMAP Diversity Plus: LPS Assay for Macrophage colony-stimulating factor (MCSF) Biomarker Activity (AID 2283083); conditions: primary human HUVEC with PBMC; actives raise or lower the signal
Method in brief: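 ELISA readout of M-CSF after 24 h compound exposure in a human endothelial/PBMC co-culture. Activity, in either direction, is fitted relative to DMSO vehicle.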

[13] = read-out: Tissue Factor, F3 (gene 2152); experiment: BSK_LPS_TissueFactor: BioMAP Diversity Plus: LPS Assay for Tissue Factor Biomarker Activity (AID 2283084); conditions: primary human HUVEC with PBMC; actives raise or lower the signal
Method in brief: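 ELISA signal for cell-surface Tissue Factor (CD142) was read 24 h after compound dosing of an LPS-stimulated human endothelial–PBMC primary co-culture. Gain or loss of signal was scored relative to DMSO.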

[14] = read-out: Tumor necrosis factor (Homo sapiens) (UniProt P01375); experiment: BSK_LPS_TNFa: BioMAP Diversity Plus: LPS Assay for Tumour Necrosis Factor alpha (TNFa) Biomarker Activity (AID 2283085); conditions: primary human HUVEC with PBMC; actives raise or lower the signal
Method in brief: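 Read-out is ELISA of TNFa in primary human endothelial cell–PBMC co-cultures at 24 h after compound. Activity in either direction was fitted against DMSO.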

[15] = read-out: Vascular cell adhesion molecule 1 (VCAM1), VCAM1 (gene 7412); experiment: BSK_LPS_VCAM1: BioMAP Diversity Plus: LPS Assay for Vascular cell adhesion molecule 1 (VCAM1) Biomarker Activity (AID 2283086); conditions: primary human HUVEC with PBMC; actives raise or lower the signal
Method in brief: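 HUVEC + PBMC co-culture, LPS system; compound 24 h; VCAM-1 by ELISA; bidirectional fit vs DMSO control; parallel SRB (0.1%, TCA-fixed, 560 nm) for cytotoxicity.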

[16] = read-out: CD38, CD38 (gene 952); experiment: BSK_SAg_CD38: BioMAP Diversity Plus: SAg Assay for CD38 Biomarker Activity (AID 2283087); conditions: primary human HUVEC with PBMC; actives raise or lower the signal
Method in brief: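 Human HUVEC plus PBMC co-culture stimulated with superantigen; CD38 measured by ELISA 24 h after chemical dosing. Fluorescence read-out, bidirectional fit against DMSO; cytotoxicity tracked in parallel by SRB and Alamar Blue.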

[17] = read-out: CD40, CD40 (gene 958); experiment: BSK_SAg_CD40: BioMAP Diversity Plus: SAg Assay for CD40 Biomarker Activity (AID 2283088); conditions: primary human HUVEC with PBMC; actives raise or lower the signal
Method in brief: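 Compounds were dosed onto a human primary endothelial–PBMC co-culture, and after 24 h CD40 was quantified by ELISA using a fluorescence signal. Activity in either direction was fitted relative to DMSO.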

[18] = read-out: CD69, CD69 (gene 969); experiment: BSK_SAg_CD69: BioMAP Diversity Plus: SAg Assay for CD69 Biomarker Activity (AID 2283089); conditions: primary human HUVEC with PBMC; actives raise or lower the signal
Method in brief: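 Endothelial/PBMC co-culture; chemical added; 24 h incubation; CD69 ELISA with fluorescence detection; bidirectional fit vs DMSO.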

[19] = read-out: urokinase plasminogen activator (uPA), PLAU (gene 5328); experiment: BSK_KF3CT_uPA: BioMAP Diversity Plus: KF3CT Assay for urokinase plasminogen activator (uPA) Biomarker Activity (AID 2283075); conditions: primary human keratinocytes with fibroblasts; actives raise or lower the signal
Method in brief: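 ELISA readout of uPA, analyzed for signal gain or loss relative to DMSO, from a human primary keratinocyte–foreskin fibroblast co-culture measured 24 h after chemical treatment.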

Measured: outcome

Sequence of Tumor necrosis factor (Homo sapiens) (P01375 whole entry, looked up): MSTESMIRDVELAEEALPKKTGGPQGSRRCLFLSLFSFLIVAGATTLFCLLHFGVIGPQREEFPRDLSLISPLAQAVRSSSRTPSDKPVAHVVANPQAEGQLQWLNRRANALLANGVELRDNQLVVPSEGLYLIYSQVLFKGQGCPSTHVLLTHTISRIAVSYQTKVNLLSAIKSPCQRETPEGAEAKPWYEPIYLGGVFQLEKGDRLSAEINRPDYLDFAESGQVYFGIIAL
Sequence of E-selectin (Homo sapiens) (P16581 whole entry, looked up): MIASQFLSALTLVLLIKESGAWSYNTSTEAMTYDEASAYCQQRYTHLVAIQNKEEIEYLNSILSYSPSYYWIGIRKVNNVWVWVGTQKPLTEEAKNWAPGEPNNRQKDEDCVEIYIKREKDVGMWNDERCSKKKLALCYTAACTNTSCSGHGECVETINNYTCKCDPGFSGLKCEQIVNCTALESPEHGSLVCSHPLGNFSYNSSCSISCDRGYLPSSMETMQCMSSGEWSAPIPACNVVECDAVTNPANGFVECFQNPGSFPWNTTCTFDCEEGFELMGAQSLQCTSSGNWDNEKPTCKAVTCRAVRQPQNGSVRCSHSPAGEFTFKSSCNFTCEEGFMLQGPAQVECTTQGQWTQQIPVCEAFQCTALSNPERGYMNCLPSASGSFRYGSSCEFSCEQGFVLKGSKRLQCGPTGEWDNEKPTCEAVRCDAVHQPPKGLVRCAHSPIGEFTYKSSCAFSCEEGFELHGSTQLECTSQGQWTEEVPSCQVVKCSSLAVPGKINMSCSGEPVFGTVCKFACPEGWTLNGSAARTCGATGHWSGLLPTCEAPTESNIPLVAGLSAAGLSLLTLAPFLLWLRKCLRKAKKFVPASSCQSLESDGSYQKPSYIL

O=C(O)CCC(F)(F)C(F)(F)C(F)(F)F
inactive: [1] | [2] | [3] | [4] | [5] | [6] | [7] | [8] | [9] | [10] | [11] | [12] | [13] | [14] | [15] | [16] | [17] | [18]

O=C(O)C(F)(F)C(F)(F)C(F)(F)C(=O)O
inactive: [1] | [2] | [3] | [4] | [19] | [5] | [6] | [7] | [8] | [9] | [10] | [11] | [12] | [13] | [14] | [15] | [16] | [17] | [18]

OCC(O)CC(F)(F)C(F)(F)C(F)(F)C(F)(F)F (stereo not given)
inactive: [1] | [2] | [3] | [4] | [5] | [6] | [7] | [8] | [9] | [10] | [11] | [12] | [13] | [14] | [15] | [16] | [17] | [18]
